PubChem BioAssay (EPA / NIEHS)
Activity calls are given as the source filed them. How the source made its calls: active means hit-call score of the fitted dose curve at least 0.9, where 1 is the maximum; inactive means score below 0.9.

assay: CCTE_Shafer_MEA_dev_inter_network_spike_interval_mean: CCTE's Neural Network Formation Assay for Mean Inter-network Spike Interval, Shafer Lab (AID 2284047)
Method: CCTE_Shafer_MEA_dev assay is conducted using Axion Biosystems 48 well microelectrode array (MEA) plates and Maestro recording system. Each well of the MEA plate contains a grid of 16 microelectrodes embedded in the culture surface. Electrically active cells, such as neurons, can be cultured over the electrodes, and electrical activity in these cells can be recorded extracellularly. The spontaneous firing of neurons is captured from each electrode on a microsecond timescale providing both temporally and spatially precise data. […] The CCTE_Shafer_MEA_dev assay uses primary cultures of rat cortical neurons. Recordings are made on days post-plating 5, 7, 9 and 12. As these cultures mature over time, neural networks develop functional activity and form cohesive networks in which electrical activity can be highly coordinated. CCTE_Shafer_MEA_dev_inter_network_spike_interval_mean is 1 of 19 assay components of the CCTE_Shafer_MEA_dev assay. It measures the average time interval between network spikes (temporally-clustered groups of actional potential firing across multiple electrodes) as the average time between peaks of consecutive network spikes during a recording in a microelectrode array (MEA) using Axion Biosystems Maestro 768 channel amplifier with the AxIS adaptive spike detector. To collapse across multiple recordings made on days post-plating 5, 7, 9 and 12, the trapezoidal area-under-the-curve of the component is calculated.Data from the assay component CCTE_Shafer_MEA_dev_inter_network_spike_interval_mean was analyzed into 1 assay endpoint. This assay endpoint, CCTE_Shafer_MEA_dev_inter_network_spike_interval_mean, was analyzed in the negative analysis fitting direction relative to DMSO as the negative control and baseline of activity. Using a type of functional reporter, gain or loss-of-signal activity can be used to understand electrical activity.
On the day prior to culture, each well was coated thoroughly with 150 uL of 0.05% polyethyleneimine (PEI, Sigma Cat P3143) in 50 mM HEPES (Sigma Cat H7523) at a pH of 8. The plate was incubated at 37C for one hour. PEI was rinsed out with 500 uL of sterile water three times. Plates were stored at 4C until the day of culture. This culture was plated at a seeding density of 1.5 x 10^5 cells/well on a 48-well MEA plate, prepared as described above. Cells were administered via a 25 uL media/laminin ([…]; Sigma Cat L2020-1MG) drop directly onto the microelectrode array, as adding the cells with the laminin results in better attachment than pre-coating with laminin. After 2 hours, an additional 475 uL of cortical media was added and the cells returned to the incubator. Exposure starts at day 0 of plating and is continued over twelve days of network development until the experiment is terminated. Cells are fed with fresh medium on DIV 5 and 9, following the recordings on those days. The entire volume of media in the well is exchanged and any vehicle or compound treatment is renewed. Complete details are found in OP-NHEERL/ISTD/SBB/TJS/2015-03-r0 (available on request, email shafer.tim@epa.gov). Measurement of the electrical activity is non-invasive, and recordings can be made from the same plate over multiple different days of the culture. In cortical neurons, this allows for the measurement of extracellular action potentials over the period during which networks form in the MEA plate.

SMILES	outcome
OC(O)C(F)(F)C(F)(F)F	inactive
FC(F)(F)C(F)(F)C(F)(F)C(F)(F)C(F)(F)C(F)(F)C(F)(F)CCI	inactive
OCC(F)(F)C(F)(F)C(F)(F)C(F)(F)C(F)(F)C(F)(F)CO	inactive
OCC(O)CC(F)(F)C(F)(F)C(F)(F)C(F)(F)F (centres undefined)	inactive
NC(=O)C(F)(F)C(F)(F)C(F)(F)C(F)(F)C(N)=O	inactive
CCN(CCO)S(=O)(=O)C(F)(F)C(F)(F)C(F)(F)C(F)(F)C(F)(F)C(F)(F)C(F)(F)C(F)(F)F	inactive
NC(=O)C(F)(F)C(F)(F)C(F)(F)C(F)F	inactive
O=C(O)C(F)(F)C(F)(F)C(F)(F)OC(F)(F)F	inactive
OCC(F)(F)C(F)(F)C(F)(F)C(F)(F)C(F)(F)C(F)(F)C(F)(F)C(F)(F)CO	inactive
O=S(=O)(O)CCC(F)(F)C(F)(F)C(F)(F)C(F)(F)F	inactive
OCC(F)(F)C(F)(F)C(F)(F)CO	inactive
O=S(=O)(O)CCC(F)(F)C(F)(F)C(F)(F)C(F)(F)C(F)(F)C(F)(F)C(F)(F)C(F)(F)F	inactive
C=CC(=O)OCCC(F)(F)C(F)(F)C(F)(F)C(F)(F)F	inactive
CO[Si](C)(CCC(F)(F)C(F)(F)C(F)(F)C(F)(F)C(F)(F)C(F)(F)F)OC	inactive
NC(O)(C(F)(F)F)C(F)(F)F	inactive
CNS(=O)(=O)C(F)(F)C(F)(F)C(F)(F)C(F)(F)C(F)(F)C(F)(F)C(F)(F)C(F)(F)F	inactive
OCCCCC(F)(F)C(F)(F)C(F)(F)C(F)(F)F	inactive
C=CC(=O)OCC(F)(F)C(F)(F)C(F)(F)COC(=O)C=C	inactive
NC(=O)C(F)(F)C(F)(F)C(F)(F)F	inactive
